Source: PubChem BioAssay (several laboratories)
Only some compounds are listed: those with a hit (about 27% of all), similar ones and a draw of the others.
Cav32 inh: human Cav3.2 channel inhibition, primary screen | Cav3.2-expressing cells, Fluo-4 calcium fluorescence FDSS; stronger effect = lower value | O95180 | actives 4% (n = 100,000) | B-score at 10 µM;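 active = single-dose well whose peak fluorescence ratio is a statistical outlier from its plate by either plate-standardised score or position-corrected B-score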
CYP2C9 inhib: human CYP2C9 inhibition | inhibition, % at 5 µM | AID 777 | actives 20% (n = 96,000) | CYP2C9 Supersomes, luciferin-H conversion, luminescence;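 active = blocking of liver enzyme CYP2C9 beyond about 50% at 5 µM, limit read from the data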
CYP2C19 inh: inhibitors of human CYP2C19; P33261; actives 21% (n = 96,000); inhibition, % at 5 µM; CYP2C19 Supersomes, luciferin-H EGE luminescence, 30 min;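 active = CYP2C19 inhibition above a set limit at 5 µM in the primary screen, cut at about 50% in these data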
Pyk2 oligo antag: Pyk2 (human) oligomerization antagonism | Q14289 | Q293 cells, Pyk2 FERM NanoBiT luminescence; stronger effect = lower value | z-score (the deposit names both 25 µM and 10 µM) | actives 0.83% (n = 99,000) | AID 1347419;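 active = Z-score of -3 or lower, scaled per plate to the spread of control and sample wells; inactive = z-score above -3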;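 note: negative z-score means lost luminescence so less FERM oligomerization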
Target sequence (Q14289 whole entry, looked up): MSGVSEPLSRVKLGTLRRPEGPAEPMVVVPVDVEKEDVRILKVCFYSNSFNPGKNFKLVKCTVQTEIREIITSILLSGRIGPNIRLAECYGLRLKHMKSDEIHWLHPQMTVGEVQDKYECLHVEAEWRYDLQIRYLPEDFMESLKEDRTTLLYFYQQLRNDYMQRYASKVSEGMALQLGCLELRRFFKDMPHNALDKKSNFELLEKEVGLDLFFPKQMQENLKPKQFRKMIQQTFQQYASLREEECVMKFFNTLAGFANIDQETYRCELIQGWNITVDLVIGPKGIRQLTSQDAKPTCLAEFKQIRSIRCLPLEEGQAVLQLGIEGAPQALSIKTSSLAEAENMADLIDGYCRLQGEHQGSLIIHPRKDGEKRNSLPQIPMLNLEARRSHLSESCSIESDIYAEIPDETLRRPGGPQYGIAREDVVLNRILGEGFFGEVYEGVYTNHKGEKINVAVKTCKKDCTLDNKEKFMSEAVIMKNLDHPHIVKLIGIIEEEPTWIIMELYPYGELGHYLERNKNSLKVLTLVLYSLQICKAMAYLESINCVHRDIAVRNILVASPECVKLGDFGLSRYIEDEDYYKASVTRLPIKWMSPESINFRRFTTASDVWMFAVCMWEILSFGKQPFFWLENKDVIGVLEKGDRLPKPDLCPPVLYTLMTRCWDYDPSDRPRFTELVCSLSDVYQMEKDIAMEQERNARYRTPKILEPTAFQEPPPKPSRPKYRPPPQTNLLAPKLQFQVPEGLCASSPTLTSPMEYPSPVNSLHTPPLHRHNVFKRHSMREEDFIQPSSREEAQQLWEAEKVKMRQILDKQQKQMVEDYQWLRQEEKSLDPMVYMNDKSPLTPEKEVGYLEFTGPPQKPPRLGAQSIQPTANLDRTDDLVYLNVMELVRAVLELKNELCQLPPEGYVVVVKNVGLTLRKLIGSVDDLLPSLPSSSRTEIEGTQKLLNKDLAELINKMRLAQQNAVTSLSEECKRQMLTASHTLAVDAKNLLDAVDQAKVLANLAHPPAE
CYP2C19 activ: cytochrome P450 2C19 (human) activation; recombinant CYP2C19, luciferin-H EGE luminescence; stronger effect = higher value; 0 = fully inhibited enzyme, 1 = untreated enzyme; activation factor at 5 µM; 96,000 tested, under 10 active; AID 1025;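 active = activation factor of at least 2 at 5 µM in the primary screen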
CYP2C9 activ: activators of human CYP2C9; P11712; recombinant CYP2C9, luciferin-H conversion, luminescence; stronger effect = higher value; factor 1 = untreated enzyme, 0 = blocked; activation factor at 5 µM; actives 1.4% (n = 96,000);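 active = activation factor of 2 or more for CYP2C9 at a 5 µM dose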
Hits are given with their value; i = inactive; nt = not tested or not shown.

SMILES	Cav32 inh	CYP2C9 inhib	CYP2C19 inh	Pyk2 oligo antag	CYP2C19 activ	CYP2C9 activ
CC1(C)C2CCC13CS(=O)(=O)N[C@@H]3C2 (some centres undefined)	i	i	i	i	i	i
c1ccc2cc(OCc3nc4ccccc4[nH]3)ccc2c1	-5.9	nt	nt	i	nt	nt
CC(=O)c1cc(-c2ccccc2)n(CC(=O)NCc2cccs2)c1C	nt	i	88	i	i	i
CN(CCCNS(=O)(=O)c1cccc2cccnc12)Cc1ccccc1	i	i	i	nt	i	2.5
O=C(CSc1nc2ccccc2c(=O)n1Cc1ccco1)c1ccc(F)cc1	i	52	i	i	i	i
COc1cccc(Oc2nnnn2-c2ccccc2)c1	i	i	60	i	i	i
O=c1[nH]cnc2scc(-c3ccc(-c4ccccc4)cc3)c12	i	i	i	i	i	i
O=C(Nc1cccc2c1CCCC2)c1ccc(Br)o1	i	i	i	i	i	i
O=c1nc2sc3ccccc3n2c(=O)n1-c1cccc(Cl)c1	i	i	68	i	i	i
Cc1ccccc1NC(=S)NN1CCN(C)CC1	i	i	i	i	i	i
O=C(Nc1nc(-c2ccccc2)cs1)C1CCCN(S(=O)(=O)c2cccc([N+](=O)[O-])c2)C1 (centres undefined)	-6.07	62.0	i	i	i	i
COc1ccc(OC)c(NC(=O)CCN2CCN(c3ccccc3F)CC2)c1	i	60.3	77.0	i	i	i
COc1ccccc1/C=C/C(=O)NCC(=O)N/N=C/c1cc(Br)ccc1OC	-9.34	53.4	i	i	i	i
COc1ccc(CCCNC(=O)CC#N)cc1OC	i	i	i	i	i	i
O=C(O)CCC(=O)Nc1ccc(Br)cn1	i	i	50.2	i	i	i
CC1(C)Cc2c(sc3c4nnnn4c4nnnn4c23)CO1	i	i	i	nt	i	i
O=C(O)C1CC=CCC1C(=O)Nc1ccccc1Cl (centres undefined)	i	i	i	i	i	i
Cc1nn(Cc2ccc(Cl)cc2)c(C)c1NC(=O)c1noc2c1CCc1ccccc1-2	i	i	i	nt	i	i
COc1cc(C2/C(=C(/O)c3ccc(OCC(C)C)cc3)C(=O)C(=O)N2CCN(C)C)ccc1O (centres undefined)	i	i	68	i	i	i
O=C1NC(Nc2nccs2)(C(F)(F)F)C(=O)N1CCc1ccccc1 (centres undefined)	i	85	89	i	i	i
Cc1ccc(/C(O)=C2\C(=O)C(=O)N(c3cc(C)on3)C2c2cccc(Br)c2)cc1 (centres undefined)	-3.7	i	i	i	i	i
CCN1CCN(CC(=O)Nc2sc3c(c2C#N)CCC(C)C3)CC1 (centres undefined)	i	i	i	i	i	i
CCN(CC)S(=O)(=O)c1ccc(N2CCN(S(=O)(=O)c3ccc4c(c3)OCCO4)CC2)nc1	i	i	i	i	i	i
COc1ccc(COc2ccsc2C(=O)Nc2ccc(Cl)c(Cl)c2)cc1	i	55	i	i	i	i
CCOc1ccc(C2CC(c3ccccc3)Nc3nc(N)nn32)cc1 (centres undefined)	i	51	i	i	i	i
SMILES	Cav32 inh	CYP2C9 inhib	CYP2C19 inh	Pyk2 oligo antag	CYP2C19 activ	CYP2C9 activ
CCCc1ccc(C(=O)N2CCN(c3ccccc3OCC)CC2)cc1	i	76.3	88.5	i	i	i
CC1CCCN(C/C(O)=C(\C#N)c2nc3ccccc3[nH]2)C1 (centres undefined)	i	i	i	i	i	i
FC(F)(F)c1cc(C(F)(F)F)c2ccc(Oc3ccccc3)nc2n1	-4.7	i	i	i	i	i
C=CCSc1nnnn1-c1ccc(OC)cc1	i	66	98	i	i	i
O=S1(=O)CC(O)C(Nc2ccccc2Cl)C1 (centres undefined)	i	i	i	i	i	i
CS(=O)(=O)N(CC(=O)NC1CCCC1)Cc1ccc(Cl)cc1	i	i	58.0	i	i	i
CCOc1ccccc1N1CCN(C(=O)C(Sc2ccccc2)c2ccccc2)CC1 (centres undefined)	i	i	51.2	i	i	i
O=C(NCc1ccccn1)c1cc2ccccn2n1	i	i	i	nt	i	i
O=C(Nc1ccc(S(=O)(=O)NCc2cccnc2)cc1)c1ccco1	i	i	i	i	i	i
CCc1nc(SCC(=O)c2ccc(C)c(C)c2)n[nH]1	i	i	97	i	i	2.3
CC(C)(CO)NC(=O)CCCOc1ccc(Cl)cc1Cl	i	i	55.1	i	i	i
CCn1c(COc2ccc(=O)n(-c3ccccc3)n2)nnc1SCc1ccccc1C	i	61	i	i	i	i
COc1ccc(C(=O)OCC(=O)NCc2ccco2)cc1S(=O)(=O)N1CCN(c2cccc(Cl)c2)CC1	-7.4	96	98	i	i	i
Cc1cccc(NC2=C(Cl)C(=O)OC2NC(=O)c2ccccc2)c1 (centres undefined)	i	54	i	i	i	i
CC(C)(C)Sc1nc(O)cc(=O)[nH]1	i	i	i	i	i	i
NC(=O)c1ccccc1NC(=O)CS(=O)(=O)Cc1ccccc1	i	i	i	i	i	i
CC(C)NC(=S)N/N=C/c1cccs1	i	i	82	i	i	i
O=C(c1nc2ccccc2s1)N1CCN(c2ccccn2)CC1	i	i	i	i	i	i
COc1ccc(CN(C(=O)CSc2nnc(-c3ccccc3F)o2)c2ccc(F)cc2)cc1	-4.8	76.4	61.7	i	i	i
CCOC(=O)c1c(-c2cccs2)csc1NC(=O)c1ccco1	nt	nt	nt	i	nt	nt
O=c1cc(-c2ccccc2)n(S(=O)(=O)c2ccc3ccccc3c2)o1	nt	nt	nt	i	nt	nt
NC(=O)c1ccc(-n2nnnc2SCc2ccc(F)cc2)cc1	i	i	75	i	i	i
Cc1ccc(C2c3c(oc4ccccc4c3=O)C(=O)N2c2nnc(C(C)C)s2)o1 (centres undefined)	i	i	i	nt	i	i
CCNc1nc(NC(C)C)nc(OCCNS(=O)(=O)c2cc(C)ccc2C)n1	i	i	i	i	i	i
Cc1ccc(Cl)cc1N1CCN(C(=O)c2cc3c(=O)n(C)c4ccccc4c3n2C)CC1	i	98	77	nt	i	i
SMILES	Cav32 inh	CYP2C9 inhib	CYP2C19 inh	Pyk2 oligo antag	CYP2C19 activ	CYP2C9 activ
CCOCCCn1c(=N)c(C(=O)NCc2ccc3c(c2)OCO3)cc2c(=O)n3ccccc3nc21	nt	i	i	nt	i	i
CCCS(=O)(=O)N1CCN(C(=O)COc2ccc(-c3ccccc3)cc2)CC1	i	nt	nt	i	nt	nt
COc1ccccc1-n1cnc2cc(NCc3ccco3)ccc21	i	i	93	i	i	2
CCOC(=O)c1cnc2cc(C)nn2c1-c1ccccc1	i	i	i	i	i	i
CCc1c(C(=O)N/N=C/c2ccc(C)o2)csc1C	i	nt	nt	i	nt	nt
COc1ccccc1C1C(C(N)=O)=C(C)Nc2nc(-c3ccc(Cl)cc3)nn21 (centres undefined)	i	i	i	nt	i	i
